Results from article PMC8384837, “Expanding the binding specificity for RNA recognition by a PUF domain”.

Molecular target: PUM1 PUF domain R3-TRR (Homo sapiens, UniProt Q14671 828-1176, C935T;Q939R)
Assay: yeast three-hybrid, YBZ-1, SC-Leu-His + 0.5 mM 3-AT, 4 days
Conditions: tags: N-Gal4 AD-HA kept; label: inside an RPR1-promoter hybrid RNA with tandem MS2 sites; ssRNA
Method in brief: (§1)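 Sequencing with Illumina followed PCR amplification of the repeat regions from transformants grown four days on SC-Leu (input) or SC-Leu-His + 0.5 mM 3-AT (selection). The transformants were strain YBZ-1 with a LexA–MS2 coat fusion and a HIS3 reporter, carrying Pumilio-1 PUF domain libraries and matching RNA elements. The interaction score is the log change in variant frequency from input to selection, computed in log2 with a pseudocount of 1 for absent variants.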

Sequence | binding signal
GGCUAGAACUAGUGGAUCCCCCGGCGCCCGGCGGCUCGAGCCCGGGUAAGUGUAAUUAGUCUGCAUGCCGCCGGGCGCCAUGCCUGCAGGUCGACUCUAGAAAACAUG | 3.68 log2 enrichment (interaction score)
GGCUAGAACUAGUGGAUCCCCCGGCGCCCGGCGGCUCGAGCCCGGGUAAGUGUAAGUAGUCUGCAUGCCGCCGGGCGCCAUGCCUGCAGGUCGACUCUAGAAAACAUG | 1.75 log2 enrichment (interaction score)
GGCUAGAACUAGUGGAUCCCCCGGCGCCCGGCGGCUCGAGCCCGGGUAAGUGUAACUAGUCUGCAUGCCGCCGGGCGCCAUGCCUGCAGGUCGACUCUAGAAAACAUG | 5.18 log2 enrichment (interaction score)
GGCUAGAACUAGUGGAUCCCCCGGCGCCCGGCGGCUCGAGCCCGGGUAAGUGUAAAUAGUCUGCAUGCCGCCGGGCGCCAUGCCUGCAGGUCGACUCUAGAAAACAUG | 1.03 log2 enrichment (interaction score)

Molecular target: PUM1 PUF domain R4-WSC (Homo sapiens, UniProt Q14671 828-1176, N971W;H972S;Q975C)
Assay: as above
Conditions: tags: N-Gal4 AD-HA kept; label: inside an RPR1-promoter hybrid RNA with tandem MS2 sites; ssRNA
Method in brief: as §1

Sequence | binding signal
GGCUAGAACUAGUGGAUCCCCCGGCGCCCGGCGGCUCGAGCCCGGGUAAGUGUAUAUAGUCUGCAUGCCGCCGGGCGCCAUGCCUGCAGGUCGACUCUAGAAAACAUG | 4.12 log2 enrichment (interaction score)
GGCUAGAACUAGUGGAUCCCCCGGCGCCCGGCGGCUCGAGCCCGGGUAAGUGUACAUAGUCUGCAUGCCGCCGGGCGCCAUGCCUGCAGGUCGACUCUAGAAAACAUG | 2.22 log2 enrichment (interaction score)
GGCUAGAACUAGUGGAUCCCCCGGCGCCCGGCGGCUCGAGCCCGGGUAAGUGUAAAUAGUCUGCAUGCCGCCGGGCGCCAUGCCUGCAGGUCGACUCUAGAAAACAUG | 2.87 log2 enrichment (interaction score)

Molecular target: T1, PUM1 PUF domain R6-KWQ (Homo sapiens, UniProt Q14671 828-1176, N1043K;Y1044W)
T1 sequence: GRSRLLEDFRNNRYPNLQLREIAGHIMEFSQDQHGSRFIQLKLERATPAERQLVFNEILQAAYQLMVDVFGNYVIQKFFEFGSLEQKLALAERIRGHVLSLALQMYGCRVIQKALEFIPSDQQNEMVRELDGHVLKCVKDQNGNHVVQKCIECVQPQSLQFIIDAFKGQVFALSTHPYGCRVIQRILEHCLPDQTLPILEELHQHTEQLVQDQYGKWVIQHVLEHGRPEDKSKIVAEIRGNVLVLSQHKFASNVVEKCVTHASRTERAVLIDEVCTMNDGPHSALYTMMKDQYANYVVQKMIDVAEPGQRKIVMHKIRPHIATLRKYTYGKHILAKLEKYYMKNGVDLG
Assay: as above
Conditions: tags: N-Gal4 AD-HA kept; label: inside an RPR1-promoter hybrid RNA with tandem MS2 sites; ssRNA
Method in brief: as §1

Sequence | binding signal
GGCUAGAACUAGUGGAUCCCCCGGCGCCCGGCGGCUCGAGCCCGGGUAAGUGAAAAUAGUCUGCAUGCCGCCGGGCGCCAUGCCUGCAGGUCGACUCUAGAAAACAUG | 2.19 log2 enrichment (interaction score)
GGCUAGAACUAGUGGAUCCCCCGGCGCCCGGCGGCUCGAGCCCGGGUAAGUGCAAAUAGUCUGCAUGCCGCCGGGCGCCAUGCCUGCAGGUCGACUCUAGAAAACAUG | 5.25 log2 enrichment (interaction score)
GGCUAGAACUAGUGGAUCCCCCGGCGCCCGGCGGCUCGAGCCCGGGUAAGUGUAAAUAGUCUGCAUGCCGCCGGGCGCCAUGCCUGCAGGUCGACUCUAGAAAACAUG | 2.54 log2 enrichment (interaction score)

Molecular target: PUM1 PUF domain R3-EWG (Homo sapiens, UniProt Q14671 828-1176, C935E;R936W;Q939G)
Sequence (Q14671 828-1176 C935E/R936W/Q939G): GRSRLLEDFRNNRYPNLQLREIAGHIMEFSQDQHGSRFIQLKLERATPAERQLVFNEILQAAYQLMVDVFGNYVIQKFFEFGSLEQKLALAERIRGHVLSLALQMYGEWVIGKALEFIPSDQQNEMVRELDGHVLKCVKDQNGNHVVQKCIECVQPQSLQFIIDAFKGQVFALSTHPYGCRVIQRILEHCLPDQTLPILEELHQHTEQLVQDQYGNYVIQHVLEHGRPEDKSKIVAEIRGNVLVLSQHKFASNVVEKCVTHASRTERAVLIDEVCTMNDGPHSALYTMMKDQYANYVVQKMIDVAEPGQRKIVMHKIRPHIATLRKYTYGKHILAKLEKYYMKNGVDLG
Assay: as above
Conditions: tags: N-Gal4 AD-HA kept; label: inside an RPR1-promoter hybrid RNA with tandem MS2 sites; ssRNA
Method in brief: as §1

Sequence | binding signal
GGCUAGAACUAGUGGAUCCCCCGGCGCCCGGCGGCUCGAGCCCGGGUAAGUGUAAUUAGUCUGCAUGCCGCCGGGCGCCAUGCCUGCAGGUCGACUCUAGAAAACAUG | 3.95 log2 enrichment (interaction score)
GGCUAGAACUAGUGGAUCCCCCGGCGCCCGGCGGCUCGAGCCCGGGUAAGUGUAAGUAGUCUGCAUGCCGCCGGGCGCCAUGCCUGCAGGUCGACUCUAGAAAACAUG | 4.81 log2 enrichment (interaction score)
GGCUAGAACUAGUGGAUCCCCCGGCGCCCGGCGGCUCGAGCCCGGGUAAGUGUAAAUAGUCUGCAUGCCGCCGGGCGCCAUGCCUGCAGGUCGACUCUAGAAAACAUG | 3.61 log2 enrichment (interaction score)
